Reference: PubChem BioAssay (Tox21)
“And” between values parts separate entries of the source, which are not always exact repeats. Identical values can stand only once. Inconclusive results are not listed. Some compounds were tested as several samples or in several runs, with calls that do not always agree. The source made the active and inactive calls. Unless noted, the call rests on the fitted dose curve; in most records, active means well fitted curve in the direction sought with a large enough effect in the repeat runs; inconclusive means weak or mixed curves; inactive means no such curve, though single readings can be large; an effect the other way counts as inactive or inconclusive.

How the values were obtained:
[1] = biological target: Thyrotropin-releasing hormone receptor (Homo sapiens) (UniProt P34981); test: qHTS assay to identify small molecule agonists of the thyrotropin-releasing hormone receptor (TRHR) signaling pathway (AID 1346891; calls by dose curve;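 further: HEK293 cells expressing TRHR with calcium dye readout; series mostly up to about 58 µM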)
Thyrotropin-releasing hormone receptor (Homo sapiens), sequence (P34981 whole entry, looked up): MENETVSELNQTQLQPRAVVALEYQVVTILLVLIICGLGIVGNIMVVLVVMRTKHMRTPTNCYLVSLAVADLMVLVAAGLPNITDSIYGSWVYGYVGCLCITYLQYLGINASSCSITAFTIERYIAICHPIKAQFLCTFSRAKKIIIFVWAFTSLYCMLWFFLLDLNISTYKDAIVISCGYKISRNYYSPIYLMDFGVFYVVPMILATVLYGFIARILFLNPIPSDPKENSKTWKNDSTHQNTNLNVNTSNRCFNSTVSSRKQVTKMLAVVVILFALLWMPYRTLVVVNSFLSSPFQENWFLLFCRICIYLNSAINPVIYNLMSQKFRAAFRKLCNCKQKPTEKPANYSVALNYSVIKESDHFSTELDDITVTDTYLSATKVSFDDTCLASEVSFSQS
In short: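 Compounds were tested as agonists at 15 concentrations, in triplicate, on TRHR-Hek293 cells; calcium-sensitive dye fluorescence was recorded for 3 min following addition.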

[2] = Human pregnane X receptor (PXR) small molecule agonists, qHTS cell viability counter screen (AID 1346977); further: nearly all actives have a fitted effect of over 50% in size
In short: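 Viability counter screen: CellTiter-Fluor signal in PXR-Luc HepG2 cells, 24hr compound exposure, 37C, 5% CO2.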

[3] = Caspase-3/7 induction in HepG2 cells by small molecules, qHTS assay (AID 1346978); further: nearly all actives have a fitted effect of over 15% in size
In short: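 Wild-type HepG2 cells, 2,000/well, settled 5 hr at 37 C and 5% CO2, then compound-treated for 17 hr; caspase-3/7 activity read by luminescent Caspase-Glo 3/7 after 30 min at room temperature.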

[4] = Caspase-3/7 induction in CHO-K1 cells by small molecules, qHTS cell viability counter screen (AID 1346979); further: nearly all actives have a fitted effect of over 35% in size
In short: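 Viability readout by fluorescence (CellTiter-Fluor) on wild-type CHO-K1 cells exposed for 16hr at 37C and 5% CO2 to compounds delivered in DMSO; reagent incubated 1hr before reading.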

[5] = Caspase-3/7 induction in CHO-K1 cells by small molecules, qHTS assay (AID 1346980); further: nearly all actives have a fitted effect of over 15% in size
In short: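 Wild-type CHO-K1 cells exposed to compounds for 17hr at 37 C, 5% CO2. Caspase-3/7 activity then measured by Caspase-Glo 3/7 luminescence after 30min at room temperature.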

[6] = biological target: Cytochrome P450 2D6 (Homo sapiens) (UniProt P10635); test: Cytochrome P450 Family 2 Subfamily D Member 6 (CYP2D6) small molecule antagonists: luciferase reporter qHTS assay (AID 1671196); further: nearly all actives have a fitted effect of over 50% in size; further: potency means the concentration at half of the fitted maximal effect
Cytochrome P450 2D6 (Homo sapiens), sequence (P10635 whole entry, looked up): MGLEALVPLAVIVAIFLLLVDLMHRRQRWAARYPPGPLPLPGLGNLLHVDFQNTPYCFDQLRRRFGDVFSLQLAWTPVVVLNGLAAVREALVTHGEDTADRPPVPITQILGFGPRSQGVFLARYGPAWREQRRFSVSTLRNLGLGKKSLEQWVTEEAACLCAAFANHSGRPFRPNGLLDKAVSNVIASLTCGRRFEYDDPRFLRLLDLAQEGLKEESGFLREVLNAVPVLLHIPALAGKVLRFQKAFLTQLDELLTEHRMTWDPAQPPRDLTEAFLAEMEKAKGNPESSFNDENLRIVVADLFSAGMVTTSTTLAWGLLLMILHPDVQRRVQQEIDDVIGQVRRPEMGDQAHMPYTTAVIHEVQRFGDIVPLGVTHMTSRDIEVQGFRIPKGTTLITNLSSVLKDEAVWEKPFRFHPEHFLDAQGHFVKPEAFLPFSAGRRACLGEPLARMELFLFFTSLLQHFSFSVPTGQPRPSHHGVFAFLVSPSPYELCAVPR
In short: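 Test chemicals meet CYP2D6 plus proluciferin substrate (10 min, RT); NADPH regenerating solution then drives turnover for 1 h. Detection reagent halts the reaction; luminescence measured after 20 min.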

[7] = biological target: Cytochrome P450 2C19 (Homo sapiens) (UniProt P33261); test: Cytochrome P450 Family 2 Subfamily C Member 19 (CYP2C19) small molecule antagonists: luciferase reporter qHTS assay (AID 1671197); further: nearly all actives have a fitted effect of over 65% in size; further: potency means the concentration at half of the fitted maximal effect
Cytochrome P450 2C19 (Homo sapiens), sequence (P33261 whole entry, looked up): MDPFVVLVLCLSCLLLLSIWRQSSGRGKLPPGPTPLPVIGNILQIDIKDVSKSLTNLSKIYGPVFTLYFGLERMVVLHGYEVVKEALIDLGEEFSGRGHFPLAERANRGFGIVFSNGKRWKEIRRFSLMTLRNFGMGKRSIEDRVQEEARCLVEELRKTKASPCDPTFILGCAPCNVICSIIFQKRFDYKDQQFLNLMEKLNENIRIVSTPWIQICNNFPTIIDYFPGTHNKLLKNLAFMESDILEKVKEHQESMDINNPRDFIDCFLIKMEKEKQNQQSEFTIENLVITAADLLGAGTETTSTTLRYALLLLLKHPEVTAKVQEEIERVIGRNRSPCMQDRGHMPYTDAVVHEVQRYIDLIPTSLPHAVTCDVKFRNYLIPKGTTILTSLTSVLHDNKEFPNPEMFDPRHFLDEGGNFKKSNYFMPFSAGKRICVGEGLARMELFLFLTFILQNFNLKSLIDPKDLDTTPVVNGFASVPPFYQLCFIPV
In short: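 Inhibition of CYP2C19 was scored from loss of luminescence in a P450-Glo proluciferin substrate assay, NADPH-started and run 1 h at 37C, with ketoconazole as positive control.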

[8] = biological target: Cytochrome P450 2C9 (Homo sapiens) (UniProt P11712); test: Cytochrome P450 Family 2 Subfamily C Member 9 (CYP2C9) small molecule antagonists: luciferase reporter qHTS assay (AID 1671198); further: nearly all actives have a fitted effect of over 50% in size; further: potency means the concentration at half of the fitted maximal effect
Cytochrome P450 2C9 (Homo sapiens), sequence (P11712 whole entry, looked up): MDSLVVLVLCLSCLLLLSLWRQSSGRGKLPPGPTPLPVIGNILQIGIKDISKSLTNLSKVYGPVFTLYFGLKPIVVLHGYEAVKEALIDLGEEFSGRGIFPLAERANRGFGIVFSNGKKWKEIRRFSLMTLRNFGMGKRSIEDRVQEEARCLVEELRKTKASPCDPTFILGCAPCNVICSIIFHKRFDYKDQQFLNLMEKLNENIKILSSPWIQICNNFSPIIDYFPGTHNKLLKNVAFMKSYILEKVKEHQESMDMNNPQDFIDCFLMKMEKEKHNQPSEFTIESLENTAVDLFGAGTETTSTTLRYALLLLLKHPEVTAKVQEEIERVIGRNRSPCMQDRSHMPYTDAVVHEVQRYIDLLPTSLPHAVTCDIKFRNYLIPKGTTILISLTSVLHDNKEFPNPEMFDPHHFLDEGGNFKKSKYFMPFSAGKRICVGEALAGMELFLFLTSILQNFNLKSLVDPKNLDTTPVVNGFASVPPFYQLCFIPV
In short: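 P450-Glo proluciferin substrate with CYP2C9 enzyme; 10 min RT preincubation, then NADPH regeneration 1 h at 37C; luciferin detection reagent 20 min RT, luminescence in relative luminescence units.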

[9] = biological target: Cytochrome P450 1A2 (Homo sapiens) (UniProt P05177); test: Cytochrome P450 Family 1 Subfamily A Member 2 (CYP1A2) small molecule antagonists: luciferase reporter qHTS assay (AID 1671199); further: nearly all actives have a fitted effect of over 50% in size; further: potency means the concentration at half of the fitted maximal effect
Cytochrome P450 1A2 (Homo sapiens), sequence (P05177 whole entry, looked up): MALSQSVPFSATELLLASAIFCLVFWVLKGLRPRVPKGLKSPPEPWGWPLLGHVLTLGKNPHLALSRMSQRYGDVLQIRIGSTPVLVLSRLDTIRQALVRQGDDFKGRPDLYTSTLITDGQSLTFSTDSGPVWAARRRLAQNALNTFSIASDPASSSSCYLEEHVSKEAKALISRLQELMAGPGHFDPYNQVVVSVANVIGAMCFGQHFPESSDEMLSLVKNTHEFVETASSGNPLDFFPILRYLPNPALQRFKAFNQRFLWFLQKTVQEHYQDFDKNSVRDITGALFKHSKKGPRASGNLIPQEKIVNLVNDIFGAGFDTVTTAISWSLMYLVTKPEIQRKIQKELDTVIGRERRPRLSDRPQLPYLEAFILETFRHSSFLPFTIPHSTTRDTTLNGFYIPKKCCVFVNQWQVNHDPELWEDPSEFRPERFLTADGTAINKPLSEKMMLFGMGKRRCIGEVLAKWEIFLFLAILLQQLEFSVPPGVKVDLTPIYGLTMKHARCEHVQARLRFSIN
In short: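 Steps: enzyme-substrate mix dispensed; test compounds and furafylline control pinned in; 10 min room temperature; NADPH regeneration solution added, 1 h; reaction stopped with luciferin detection reagent; luminescence read after 20 min.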

[10] = biological target: Voltage-gated inwardly rectifying potassium channel KCNH2 (Homo sapiens) (UniProt Q12809); test: Human Ether-a-go-go-Related Gene (hERG) channel small molecule antagonists: fluorescence cell-based qHTS assay (AID 1671200)
Voltage-gated inwardly rectifying potassium channel KCNH2 (Homo sapiens), sequence (Q12809 whole entry, looked up): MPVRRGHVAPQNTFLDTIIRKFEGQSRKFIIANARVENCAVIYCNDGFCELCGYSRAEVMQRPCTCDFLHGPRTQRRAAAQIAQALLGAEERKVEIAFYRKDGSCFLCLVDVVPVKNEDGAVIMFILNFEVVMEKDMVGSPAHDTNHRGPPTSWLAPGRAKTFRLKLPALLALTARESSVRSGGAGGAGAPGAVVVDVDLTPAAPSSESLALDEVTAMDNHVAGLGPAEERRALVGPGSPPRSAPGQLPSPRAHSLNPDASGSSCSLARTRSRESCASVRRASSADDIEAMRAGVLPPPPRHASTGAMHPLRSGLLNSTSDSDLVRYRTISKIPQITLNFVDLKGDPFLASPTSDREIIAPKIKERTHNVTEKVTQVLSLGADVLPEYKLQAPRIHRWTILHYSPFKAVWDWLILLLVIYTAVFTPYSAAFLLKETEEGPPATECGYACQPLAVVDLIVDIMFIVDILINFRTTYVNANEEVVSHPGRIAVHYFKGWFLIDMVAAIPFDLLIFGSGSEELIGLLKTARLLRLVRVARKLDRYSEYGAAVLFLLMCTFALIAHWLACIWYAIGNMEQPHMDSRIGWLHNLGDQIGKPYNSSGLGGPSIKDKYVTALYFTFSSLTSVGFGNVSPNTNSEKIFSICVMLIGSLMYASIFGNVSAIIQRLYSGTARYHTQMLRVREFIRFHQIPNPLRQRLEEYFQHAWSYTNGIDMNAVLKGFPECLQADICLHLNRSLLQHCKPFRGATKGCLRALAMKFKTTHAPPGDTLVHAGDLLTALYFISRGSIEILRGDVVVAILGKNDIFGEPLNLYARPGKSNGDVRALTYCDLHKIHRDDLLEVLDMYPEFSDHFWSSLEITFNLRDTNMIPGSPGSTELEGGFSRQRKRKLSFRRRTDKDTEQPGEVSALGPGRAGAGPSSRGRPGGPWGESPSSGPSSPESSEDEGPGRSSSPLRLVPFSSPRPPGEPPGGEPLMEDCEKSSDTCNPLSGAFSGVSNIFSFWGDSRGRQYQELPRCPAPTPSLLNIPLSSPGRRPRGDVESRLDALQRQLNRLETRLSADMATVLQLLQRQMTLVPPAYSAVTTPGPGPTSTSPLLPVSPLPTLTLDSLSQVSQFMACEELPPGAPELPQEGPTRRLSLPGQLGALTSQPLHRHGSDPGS
In short: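 Thallium served as the potassium surrogate; its influx into dye-loaded U2OS cells carrying the channel was measured by fluorescence over 2 min.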

[11] = biological target: Cytochrome P450 3A4 (Homo sapiens) (UniProt P08684); test: Cytochrome P450 Family 3 Subfamily A Member 4 (CYP3A4) small molecule antagonists: luciferase reporter qHTS assay (AID 1671201)
Cytochrome P450 3A4 (Homo sapiens), sequence (P08684 whole entry, looked up): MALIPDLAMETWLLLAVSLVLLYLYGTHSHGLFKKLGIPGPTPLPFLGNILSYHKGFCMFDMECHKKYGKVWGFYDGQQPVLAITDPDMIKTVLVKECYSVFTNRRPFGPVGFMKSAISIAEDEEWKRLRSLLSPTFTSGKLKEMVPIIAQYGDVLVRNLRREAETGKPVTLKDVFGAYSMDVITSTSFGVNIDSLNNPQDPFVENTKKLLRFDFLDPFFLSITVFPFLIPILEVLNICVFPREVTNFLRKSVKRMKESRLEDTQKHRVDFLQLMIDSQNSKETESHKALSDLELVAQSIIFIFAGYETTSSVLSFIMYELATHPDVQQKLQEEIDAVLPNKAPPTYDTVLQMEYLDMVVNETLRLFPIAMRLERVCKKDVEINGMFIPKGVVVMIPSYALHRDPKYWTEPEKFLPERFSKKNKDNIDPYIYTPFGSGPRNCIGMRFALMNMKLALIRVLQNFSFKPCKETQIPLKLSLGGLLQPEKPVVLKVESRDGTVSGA
In short: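 Relative luminescence units after 20 min with luciferin detection reagent served as read-out. Beforehand, CYP3A4 turned over a proluciferin substrate for 1 h at room temperature with NADPH regeneration, following 10 min compound preincubation.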

[12] = Caspase-3/7 induction in HepG2 cells by small molecules, qHTS cell viability counter screen (AID 1346981); further: series mostly up to about 92 µM; nearly all actives have a fitted effect of over 30% in size
In short: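 In this quantitative HTS counter screen, compounds delivered in DMSO were left on unmodified HepG2 cells for 16 hr at 37 C. Viability was then determined fluorometrically with CellTiter-Fluor, in parallel with caspase-3/7 induction in the same wells.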

[13] = biological target: Nuclear receptor subfamily 1 group I member 2 (Rattus norvegicus) (UniProt Q9R1A7); test: Rat pregnane X receptor (rPXR) activation by small molecules, qHTS assay (AID 1346983); settings: rPXR luciferase reporter cells, One-Glo luminescence, 24 h; stronger effect = higher value; further: nearly all actives have a fitted effect of over 20% in size
Nuclear receptor subfamily 1 group I member 2 (Rattus norvegicus), sequence (Q9R1A7 whole entry, looked up): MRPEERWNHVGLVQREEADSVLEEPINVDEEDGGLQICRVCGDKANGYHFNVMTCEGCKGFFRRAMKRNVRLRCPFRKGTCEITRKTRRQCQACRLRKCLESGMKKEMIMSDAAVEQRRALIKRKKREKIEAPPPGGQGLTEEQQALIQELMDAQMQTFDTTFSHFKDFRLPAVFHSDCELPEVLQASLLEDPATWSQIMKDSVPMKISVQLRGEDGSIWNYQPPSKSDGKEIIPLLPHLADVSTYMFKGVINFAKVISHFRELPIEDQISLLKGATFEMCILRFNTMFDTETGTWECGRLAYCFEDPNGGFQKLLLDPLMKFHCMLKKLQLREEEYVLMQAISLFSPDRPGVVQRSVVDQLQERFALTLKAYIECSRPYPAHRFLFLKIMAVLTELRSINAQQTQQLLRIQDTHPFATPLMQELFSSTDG
In short: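 Cell-based rPXR activation assay: rPXR cells, 2,000 per well, rested 5hr at 37 C, then exposed to compounds in DMSO for 24 hr at 37 C. Luciferase activity read by One-Glo luminescence after 30 min at room temperature.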

[14] = biological target: Nuclear receptor subfamily 1 group I member 2 (Homo sapiens) (UniProt O75469); test: Human pregnane X receptor (PXR) small molecule agonists, qHTS assay (AID 1346982); further: nearly all actives have a fitted effect of over 35% in size; further: potency means the concentration at half of the fitted maximal effect
Nuclear receptor subfamily 1 group I member 2 (Homo sapiens), sequence (O75469 whole entry, looked up): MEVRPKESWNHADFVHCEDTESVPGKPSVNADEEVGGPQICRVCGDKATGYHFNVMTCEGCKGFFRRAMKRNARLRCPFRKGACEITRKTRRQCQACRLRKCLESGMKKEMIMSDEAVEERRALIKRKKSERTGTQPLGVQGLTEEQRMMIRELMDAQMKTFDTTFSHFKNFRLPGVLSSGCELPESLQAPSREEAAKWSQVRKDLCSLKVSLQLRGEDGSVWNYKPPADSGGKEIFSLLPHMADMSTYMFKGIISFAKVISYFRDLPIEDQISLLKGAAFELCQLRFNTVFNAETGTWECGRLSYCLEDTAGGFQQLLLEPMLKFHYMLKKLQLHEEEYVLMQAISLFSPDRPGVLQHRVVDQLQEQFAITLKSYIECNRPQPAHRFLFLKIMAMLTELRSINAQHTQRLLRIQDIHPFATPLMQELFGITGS
In short: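 Reporter HepG2 cells expressing PXR-Luc are cultured in charcoal-stripped FBS (5%), treated with compounds for 24 hr at 37 C, and assayed by ONE-Glo luminescence after 30 min at room temperature.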

[15] = biological target: Nuclear receptor subfamily 1 group I member 2 (Homo sapiens) (UniProt O75469); test: Human pregnane X receptor (PXR) activation by small molecules, qHTS assay (AID 1346985); further: nearly all actives have a fitted effect of over 40% in size
In short: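 DPX-2 cells (HepG2 co-transfected with a PXR response element and a CYP3A4-promoter luciferase construct) were seeded at 2,000 per well, rested 5 hr at 37C, then exposed to DMSO-dissolved compounds for 24 hr. Activation was read as luciferase luminescence.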
On the % scale 0 is the no-effect control and ±100 the full control effect.

O=C(O)/C=C\C(=O)O
41.3 µM (active) and inactive: Potency [7]
inactive: outcome [1] | Potency [2] | Potency [3] | Potency [4] | outcome [5] | Potency [8] | Potency [9] | outcome [10] | Potency [11]
25.2 µM (active) and inactive: Potency [6]

O=S(=O)(O)NC1CCCCC1
inactive: Potency [2] | Potency [3] | Potency [4] | outcome [5] | Potency [12] | max activation [13] -1.36% | outcome [10]

CNC[C@H](O)c1cccc(O)c1
inactive: Potency [2] | Potency [3] | Potency [4] | outcome [5] | Potency [12] | max activation [13] -0.862% | outcome [10]

CCCC(O)C(CC)CO (stereo not drawn)
inactive: Potency [2] | Potency [3] | Potency [4] | outcome [5] | Potency [12] | Potency [14] | max activation [13] -6.82% | Potency [15] | Potency [6] | Potency [7] | Potency [8] | Potency [9] | outcome [10] | Potency [11]

CCC1(c2ccccc2)C(=O)NCNC1=O
inactive: Potency [2] | Potency [3] | Potency [4] | outcome [5] | Potency [14] | Potency [6] | Potency [7] | Potency [8] | Potency [9] | outcome [10] | Potency [11]

O=C(c1ccccc1)c1ccccc1
inactive: Potency [2] | Potency [3] | Potency [4] | outcome [5] | Potency [12]

COc1c2occc2cc2ccc(=O)oc12
active: Potency [14] 61.5 µM and 48.6 µM | Potency [8] 5.06 µM and 10 µM and 4.9 µM
inactive: Potency [2] | Potency [3] | Potency [4] | outcome [5] | Potency [12] | outcome [10]

OCCc1ccccc1
inactive: outcome [1] | Potency [2] | Potency [3] | Potency [4] | outcome [5] | Potency [14] | Potency [6] | Potency [7] | Potency [8] | Potency [9] | outcome [10] | Potency [11]

Cc1noc(NS(=O)(=O)c2ccc(N)cc2)c1C
inactive: outcome [1] | Potency [2] | Potency [3] | Potency [4] | outcome [5] | Potency [14] | Potency [6] | Potency [7] | Potency [8] | Potency [9] | outcome [10] | Potency [11]

NNC(=O)c1ccncc1
active: Potency [7] 15.9 µM and 2.97 µM and 17.4 µM | Potency [8] 35.7 µM and 13.3 µM | Potency [9] 40 µM and 26.5 µM and 27.5 µM
40 µM (active) and inactive: Potency [6]
inactive: Potency [2] | Potency [3] | Potency [4] | outcome [5] | Potency [12] | Potency [14] | outcome [10]

Cc1ccc(O)cc1
inactive: outcome [1] | Potency [3] | Potency [4] | outcome [5] | outcome [10]
